This excerpt belongs to a sample that is enriched for hits.
HBB splicing: qHTS Assay for Modulators of Hemoglobin Beta Chain Splicing; HBB splicing reporter cell assay, activation; EGFP reporter with mutant IVS2-654 intron; response scale: normalised to 500 nM splice-correcting PNA; Potency, µM (doses to about 46.1 µM), most hits filed as activators; 65,000 compounds, 0.06% hits; AID 925, 2007
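HeLa cells stably expressing EGFP interrupted by mutant beta-globin intron 2 (IVS2-654), 500/well in 2% FCS. Treated with compound for 2 days at 37C. Splicing correction scored as total well GFP intensity (488 nm excitation, 500-520 nm emission); 500 nM antisense PNA served as control.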
CRE Fsk mod: Cell signaling CRE-BLA (Fsk stim). 71,000 compounds, 2.5% hits. CHO CRE-bla reporter (cAMP response element driving beta-lactamase), forskolin EC10, beta-lactamase ratio. Potency, µM (titrated, usually from 38.2 µM), hits mostly activators; active means well fitted activation curve with a large enough effect in the signal ratio, with a control signal flat, not every such curve was filed as active; inconclusive means small, poorly fitted or top-dose-only effect, or effect the other way, or a change in a side signal; the % refers to the signal ratio
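Reporter-gene assay: CHO cells with beta-lactamase behind cAMP responsive elements, co-treated with compound and EC10 NKH 477 for 3 hours at 37 degrees Celsius. Activity came from the 460/530 nm CCF4 emission ratio.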
Epigenetic mod: qHTS Assay for Epigenetic Modulators. mouse C127i GFP locus derepression, cytometry, 30 h. Potency, µM (series often up to 46.1 µM). 68,000 compounds, 0.09% hits
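Read-out is the number of GFP-positive cells, scored as fluorescent objects 20 to 120 um wide, reflecting derepression of a silenced CMV-GFP reporter in murine C127i cells after 30 h compound exposure at 37 C.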
IkB signaling: IkB Signaling; ABC-DLBCL IkBa-CBG/CBR dual luciferase ratio, 4 h; response scale: scaled: untreated 0%, proteasome inhibitor 100%; Potency, µM (titrated, usually from 57.1 µM); 110,000 compounds, 0.04% hits; AID 445, 2006; active means well fitted curve in the direction sought with a large enough effect in the signal ratio, not every such curve was filed as active; inconclusive means small, poorly fitted or top-dose-only effect, or a change in a side signal; the % refers to the signal ratio;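 further: the direction sought is a rising ratio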
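Curves were fitted separately to fusion (green), unfused (red) and ratio luminescence, then classed by r2, magnitude and activity. Cells: OCI-Ly3, 4 h compound plus doxycycline at 37C; 10 uM MG-132 defined full response.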
ERK AVP inh: qHTS Assay for Inhibitors of the ERK Signaling Pathway using a Homogeneous Screening Assay; HEK293-V1b, vasopressin-stimulated pERK AlphaScreen; Potency, µM (top dose mostly 57.5 µM), usual class: inhibitors; 72,000 compounds, 0.99% hits; further: nearly all actives have a fitted effect of over 55% in size
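Overnight-seeded V1b-HEK293 cells in 1% FBS got compound, then vasopressin (25 nM final, 5 min, 37C), then lysis buffer. AlphaScreen detection of phospho-ERK; activity normalized to basal and full-stimulation controls.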
Hits are given with their value; 0 = inactive; ? = inconclusive; - = no result given; [ ] = another dose, or the depositor's remark. Unless noted, the call rests on the fitted dose curve; in most records, active means well fitted curve in the direction sought with a large enough effect; inconclusive means small, poorly fitted or top-dose-only effect, or another doubt; inactive means no such curve, though single readings can be large; an effect the other way counts as inactive or inconclusive.

SMILES	HBB splicing	CRE Fsk mod	Epigenetic mod	IkB signaling	ERK AVP inh
CCc1nc(N)c(C#N)c(-c2ccco2)c1C	0[9.22 µM]	10µM	0	0	0
Cc1ccc(S(=O)(=O)/C=C\C#N)cc1	-	?	0	?	20µM
CC(C)C[C@@H](CC(=O)N[C@@H](CCC(=O)O)CC(=O)O)NC(=O)[C@@H]1CCCC[C@H]1NC(=O)C[C@H](CCCN)NC(=O)C[C@H](Cc1c[nH]c2ccccc12)NC(=O)[C@@H]1CCCC[C@H]1N	0	0	-	0	-
O=C1c2ccccc2C(=O)c2c(O)c(O)cc(O)c21	-	-	-	-	32µM
Cc1nc(SCC(=O)Nc2ccc(F)cc2)c2oc3ccccc3c2n1	0[0.369 µM]	0.631µM	0	0	0
O=c1c(-c2cccs2)nc2cnc(Oc3cccc(Cl)c3)nc2n1C[C@H]1CCCO1	0	?	0[9.22 µM]	0[11.4 µM]	0
CSc1nnc2n(C3CCCCC3)c(=O)c3c4c(sc3n12)CCCC4	-	-	0	-	-
Cc1nc2sc3c(c2c2nnc(SCC(=O)NCc4ccco4)n12)CCCC3	0	13µM	0	?	0
COc1ccc(-c2nc(CCNC(=O)c3ccccc3)cs2)cc1OC	-	-	-	0	-
COC(=O)[C@@]1(Cc2ccccc2)[C@H]2c3cc(C(=O)N4CCCC4)n(Cc4nc5ccccc5[nH]4)c3C[C@H]2CN1C(=O)c1ccccc1	0	0	-	-	0
C=C(C)Cn1c(SCC)nc2ccccc2c1=O	0	?	0	0	0
COc1cc(-c2nc(S(=O)(=O)c3ccc(C)cc3)c(N(C)C)o2)cc(OC)c1OC	0	2µM	0	0	0
CCOC(=O)c1ccccc1NC(=O)CSc1nc2ccccc2n1CC(=O)N1CCCC1	0	2µM	0	0	0
CCn1cc2nc(SCc3ccccc3F)n(Cc3ccc(C)cc3)c(=O)c2n1	-	-	-	0	-
Cc1ccc2oc(NC(=O)N3CCOCC3)cc(=O)c2c1	0	0.32µM	0	?	0
CCN(CCCn1c(SCC#N)nc2ccccc2c1=O)c1ccccc1	0	2.51µM	0	0	0
COc1cc(C(=O)Oc2c(CN3CCOCC3)cc(Cl)c3cccnc23)cc(OC)c1OC	0	7.9µM	-	?	?
N#Cc1nc(-c2ccc(F)cc2)oc1NCc1cccc2c1OCO2	0	10µM	0	0	7.9µM
Cc1cc(C)c2cc(CN(CCO)C(=O)Nc3ccc(Cl)cc3)c(=O)[nH]c2c1	-	0	0	0	31.6µM
S=C(Nc1ccccn1)c1ccccn1	0[9.22 µM]	0	4µM	?	0
CNc1oc(-c2ccco2)nc1C#N	0[0.369 µM]	0	0	0	0
COc1cc2nc(SCc3ccc(Cl)cc3)n3nc(CCn4nc(C)cc4C)nc3c2cc1OC	-	-	-	0	-
O=C(c1cc2ccccc2oc1=O)N1CCN(c2ccc(N3CCOCC3)nn2)CC1	0	0	0	0	0
CCOc1cc(-c2c(C#N)c(N)nc3c2CCCC3)ccc1O	-	?	0	0	0
FC(F)C(F)(F)C(F)(F)C(F)(F)c1cc(-c2ccccc2)n[nH]1	0[9.22 µM]	?	0	?	2.5µM
SMILES	HBB splicing	CRE Fsk mod	Epigenetic mod	IkB signaling	ERK AVP inh
Cc1ccc(CNc2oc(-c3ccco3)nc2C#N)cc1	0	10µM	0	0	0
O=C(Cc1ccccc1)Nc1nc2ccccc2[nH]1	0	0	0	?	?
CCOC(=O)c1c(C2COc3ccccc3O2)csc1N (configuration not stated)	0	0	0	?	32µM
Cn1c(=O)c2c(nc(NC3CCCCC3)n2Cc2ccccc2)n(C)c1=O	0	10µM	-	?	-
CCOC(=O)N1CCC(NC(=O)c2cccc3c2C(=O)N(c2ccc(OC)cc2)C3)CC1	0	5µM	0	0	0
CCc1cccc2nc3c(c([Si](CC)(CC)CC)c12)Cn1c-3cccc1=O	0	10µM	-	-	0
CCOc1cc(-c2cc(-c3ccc(N)cc3)nc(N)c2C#N)ccc1O	0	2.51µM	0	?	?
O=C(Nc1ccc(S(=O)(=O)N2CCCC2)cc1)c1ccc(CN2CCOCC2)cc1	0	0	0	?	10µM
CCCCc1c2ccccc2nc2[nH]c3ccccc3c12	0	5.01µM	-	-	0
CC1(C)CC(=O)C2=C(C1)OC1=C(C(=O)CC(C)(C)C1)C2c1ccc(O)cc1O	0[0.0738 µM]	?	0	?	10µM
COc1ccc(-c2nc(=S)[nH][nH]2)cc1	0	0	0	0	0
COc1ccc(C(=O)COC(=O)CCN=C2NS(=O)(=O)c3ccccc32)cc1OC	0	10µM	0	0	?
COc1ccc(-c2nnc(-c3cccnc3)o2)cc1OC	0	10µM	0	0	?
CCC1CCc2c(sc(NC(=O)c3ccoc3C)c2C(N)=O)C1 (configuration not stated)	0	10µM	0	0	0
N#CCCn1c(=O)cnc2cnc(N3CCOCC3)nc21	0	0	0[9.22 µM]	0[11.4 µM]	6.3µM
Cc1ccc2nc(NC(=O)CN(C)S(=O)(=O)c3ccc(Br)s3)sc2c1	0	0	0	?	4µM
CCS(=O)(=O)N1CCC2(CC1)OC(=O)C(C)=C2C(=O)NCc1ccc(OC)c(OC)c1	-	-	-	0	-
Cc1nnc(Sc2nc(Sc3nnc(C)s3)nc(N3CCN(C)CC3)n2)s1	-	0	0	7.9µM	0
Cc1cccc(NC(=O)C2CCCN(S(=O)(=O)c3cnc[nH]3)C2)c1C (configuration not stated)	-	-	-	0	-
CCOc1ccccc1C(=O)Nc1ccc(S(=O)(=O)N2CCOCC2)cc1	0	3.16µM	0	0	0
Cc1cnc(NC(=O)CCCSc2nc3ccccc3s2)s1	0	?	0	?	0
O=C(C1CCCCC1)N(Cc1cccnc1)c1nc2c(F)cccc2s1	-	-	-	0	-
CCCCc1ccc2nc(NC(=O)OC)[nH]c2c1	0	0.25µM	0	?	0
CC(=O)Oc1c2occc2cc2ccc(=O)oc12	0	0	0	0	0
O=c1c(-c2cc(F)cc(F)c2)nc2cnc(N3CCOCC3)nc2n1C[C@H]1CCCO1	0	?	0[9.22 µM]	0[11.4 µM]	0
CC(C)n1c2ccccc2c2nc3ccccc3nc21	0	1.6µM	0	0	0
CCc1nn(CC(=O)N2CCC(C)CC2)c(=O)c2cc3occc3n12	-	-	-	0	-
O=C(Oc1c(CN2CCOCC2)cc(Cl)c2cccnc12)c1ccc(F)cc1	0	0	0	0	0

Assay outcomes from PubChem BioAssay.
